HP1b chromo inh = HP1-beta chromodomain-methylated histone interaction inhibition; P83916; AlphaScreen HP1-beta / biotin-H3K9me3 peptide binding; Potency, µM (top dose mostly 114 µM), usual class: inhibitors; 390,000 compounds, 0.56% hits; AID 540317; further: nearly all actives have a fitted effect of over 70% in size
Target sequence (P83916 whole entry, looked up): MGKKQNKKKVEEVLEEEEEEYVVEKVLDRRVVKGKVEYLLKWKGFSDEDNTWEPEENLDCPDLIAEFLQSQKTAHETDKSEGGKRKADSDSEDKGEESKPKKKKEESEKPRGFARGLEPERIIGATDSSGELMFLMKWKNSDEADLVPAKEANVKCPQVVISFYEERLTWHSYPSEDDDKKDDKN
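HP1-beta protein (50 nM final) preincubated 30 min at room temperature with biotinylated H3(1-18)K9me3 peptide (50 nM) in PBS pH 7.4, 0.01% Tween-20, then compound added for 30 min. AlphaScreen streptavidin donor/nickel chelate acceptor beads (10 ug/mL final), 30 min dark, luminescence read.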
PLK1 PBD block = PLK1 (human) polo-box domain binding inhibition; P53350; Plk1 PBD binding of FITC phosphopeptide, fluorescence polarization; Potency, µM, actives largely listed as inhibitors; 360,000 compounds, 2.8% hits; AID 720504; further: series mostly up to about 57 µM; nearly all actives have a fitted effect of over 65% in size
BAZ2B inh = blocks human BAZ2B | Q9UIF8 | AlphaScreen BAZ2B-H3K14Ac peptide displacement | Potency, µM (doses to about 114 µM), usual class: inhibitors | 360,000 compounds, 4.4% hits; further: nearly all actives have a fitted effect of over 60% in size
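AlphaScreen displacement: compounds (up to 110uM) incubated 30 min at room temperature with a preformed 50 nM BAZ2B/50 nM biotinylated H3K14Ac peptide complex in PBS pH 7.4 with Tween-20. Donor and acceptor beads at 10 ug/mL final added, 20 min light-protected before reading.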
JMJD2A Tudor = JMJD2A Tudor domain (human) inhibition; AlphaScreen JMJD2A-Tudor / H3K4me3 peptide binding; Potency, µM (doses to about 114 µM), most hits filed as inhibitors; 390,000 compounds, 4.4% hits; AID 504339; further: nearly all actives have a fitted effect of over 50% in size
Sfp inh = blocks B. subtilis Sfp PPTase activity; Q9F4F7; Biochemical Sfp PPTase activity, qHTS; Potency, µM, actives largely listed as inhibitors; 310,000 compounds, 3.5% hits; AID 1490;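 further: the enzyme is Sfp with the accession as filed and its product quenches rhodamine fluorescence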
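Fluorescence-quenching assay with 15 nM Sfp, 5 uM rhodamine-CoA and 12.5 uM BHQ-2-labelled ybbR peptide in pH 7.6 Hepes/MgCl2 buffer. Enzyme was pre-incubated with compound for 15 min at room temperature. Rate was taken from the 30-min fluorescence change (525/598 nm).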
G9a block = G9a (human) methyltransferase inhibition; G9a H3K9 monomethylation, AlphaScreen, 2 h; Potency, µM (doses to about 102 µM), usual class: inhibitors; Q96KQ7; 350,000 compounds, 8.8% hits; further: nearly all actives have a fitted effect of over 75% in size
Target sequence (Q96KQ7 913-1193 limits assumed): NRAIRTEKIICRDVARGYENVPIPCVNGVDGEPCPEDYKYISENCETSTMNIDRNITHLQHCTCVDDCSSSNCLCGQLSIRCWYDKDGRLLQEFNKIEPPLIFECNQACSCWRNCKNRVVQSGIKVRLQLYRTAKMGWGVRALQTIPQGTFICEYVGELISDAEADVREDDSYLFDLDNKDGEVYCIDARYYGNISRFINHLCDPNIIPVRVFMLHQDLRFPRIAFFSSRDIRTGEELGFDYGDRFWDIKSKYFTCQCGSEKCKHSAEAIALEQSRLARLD
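Compounds were preincubated with 20 nM G9a for 15 min, after which biotinylated H3K9 peptide (500 nM) and SAM (20 uM) started a 2 h room-temperature reaction. Monomethylated product was quantified by antibody-based AlphaScreen chemiluminescence.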
Each line names hits and unclear results; the compound was inactive in the other large screens. Rows were chosen to be rich in hits. Some 12% of all compounds tested hit in one or more screens of this group. The call rests on the fitted dose curve; in most records, active means well fitted curve in the direction sought with a large enough effect; inconclusive means small, poorly fitted or top-dose-only effect, or another doubt; inactive means no such curve, though single readings can be large; an effect the other way counts as inactive or inconclusive.

O=[S+]([O-])(c1ccc2c(c1)OCCO2)N1CCN([S+](=O)([O-])c2c(F)cc(Br)cc2F)CC1	none (no result: HP1b chromo inh, PLK1 PBD block, BAZ2B inh, Sfp inh, G9a block)
CCOC(=O)N1CCN(C(=O)Nc2ccccc2Cl)CC1	none
CCc1ccc(NC(=O)c2cc3c(=O)n(Cc4cccs4)ccc3nc2C)cc1	none (no result: PLK1 PBD block, Sfp inh)
NC(=O)c1ccccc1NC(=O)CCCN1C(=O)CCC1=O	G9a block 45µM
COC(=O)c1c(NC(=O)C(C)Oc2ccc(Cl)cc2Cl)sc2c1CCCC2 (stereo not given)	G9a block 3.5µM (no result: PLK1 PBD block, Sfp inh)
c1ccc2oc(SCc3nc4ccccc4s3)nc2c1	none
CC(=O)Nc1n[nH]c(=S)s1	HP1b chromo inh inconclusive, JMJD2A Tudor 5µM (no result: BAZ2B inh, Sfp inh, G9a block)
O=C(NCCc1ccc(Cl)cc1)c1ccc(CSCc2ccccc2Cl)o1	none (no result: PLK1 PBD block, Sfp inh)
COc1ccc(OC)c(C2C(C(=O)c3sc(C)nc3C)=C(O)C(=O)N2CCN2CCOCC2)c1 (stereo not given)	G9a block 45µM
COc1cc(/C=C(/C(=O)O)c2ccc(-c3ccccc3)cc2)cc(OC)c1OC	none
Cc1cnc(C(=O)Nc2ccc(C)c(S(=O)(=O)N(C)C)c2)cn1	PLK1 PBD block 24µM, JMJD2A Tudor 50µM
O=C(Nc1ccc(F)cc1F)c1cccnc1	PLK1 PBD block 27µM, JMJD2A Tudor inconclusive
CC(=O)Nc1ncc2c(n1)CC(c1ccco1)CC2=O (stereo not given)	none
CC1(C)Cc2c(sc3nc[nH]c(=O)c23)CO1	none
N#Cc1c(-c2c(Cl)cccc2Cl)noc1/C=C/Nc1ccc(C(=O)O)cc1	PLK1 PBD block inconclusive, BAZ2B inh inconclusive
COc1ccc(C(=O)C(C)OC(=O)CNC(=O)c2ccco2)cc1 (stereo not given)	none (no result: BAZ2B inh, Sfp inh, G9a block)
COc1ccc(Nc2nnc(SCC(=O)Nc3ccc4[nH]c(=O)[nH]c4c3)s2)cc1	G9a block 16µM
CN(C)C1CCc2[nH]c3ccc(NC(=O)c4ccc(F)cc4)cc3c2C1 (stereo not given)	none (no result: HP1b chromo inh, PLK1 PBD block, BAZ2B inh, JMJD2A Tudor, G9a block)
Oc1ccc(/C=N/n2c(C3CCCCC3)n[nH]c2=S)c(O)c1	PLK1 PBD block inconclusive, JMJD2A Tudor 14µM, Sfp inh 0.18µM, G9a block 1.6µM
COCCCNc1oc(-c2ccc(COc3ccc(Cl)cc3)o2)nc1C#N	BAZ2B inh inconclusive, JMJD2A Tudor inconclusive, G9a block 8.9µM (no result: PLK1 PBD block, Sfp inh)
O=C(C1CCCCC1)N1CCN(S(=O)(=O)c2ccc(Cl)cc2)CC1	PLK1 PBD block 30µM
Cn1c(=O)c2c(-c3ccccc3F)c3c(nc2n(C)c1=O)-c1ccccc1C3O (stereo not given)	G9a block 10µM
S=c1[nH]ccn1-c1cccc(Cl)c1	PLK1 PBD block inconclusive, JMJD2A Tudor 7.9µM, G9a block inconclusive
O=C(O)/C=C/C(=O)NCCc1ccccc1	JMJD2A Tudor inconclusive
CCOC(=O)Cc1csc(NC(=O)c2cc(OC)cc(OC)c2)n1	JMJD2A Tudor 79µM
CCc1cc2c(cc3c(=O)n(CC(=O)NCCCN4CCCCCC4)nc(CC)n32)s1	G9a block 50µM
COc1ccc(-n2nnnc2SCC(=O)NCc2ccco2)cc1OC	BAZ2B inh inconclusive, G9a block 50µM
Cn1c(C(=O)NCCN2CCCCCC2)cc2c(=O)n(C)c3ccccc3c21	BAZ2B inh inconclusive, G9a block 35µM
Cc1cccnc1NC(=S)Nc1ccc(Cl)c(Cl)c1	Sfp inh 14µM
O=C(CSc1nnc(C2CC2)n1Cc1ccccc1)N1CCN(S(=O)(=O)c2ccccc2)CC1	none
COc1ccc(C2C(C(=O)c3ccco3)=C(O)C(=O)N2CCN2CCOCC2)cc1 (stereo not given)	JMJD2A Tudor inconclusive, G9a block 50µM
O=C(NCc1ccncc1)C(=O)NCC1OCCCN1S(=O)(=O)c1ccccc1 (stereo not given)	none
OCCNCCCCOc1ccc(F)cc1	none
COCCN(C(=S)Nc1ccc(C)c(C)c1)C(C)c1ccco1 (stereo not given)	none
Cn1c(=O)c2c(-c3cccc(F)c3)c3c(nc2n(C)c1=O)-c1ccccc1C3O (stereo not given)	none (no result: HP1b chromo inh, PLK1 PBD block, JMJD2A Tudor)
Cc1ccc(S(=O)(=O)c2cn(CC(=O)Nc3cccc(C)c3)c3cc4c(cc3c2=O)OCO4)cc1	none (no result: PLK1 PBD block, Sfp inh)
C[C@H]1[C@H]2CC[C@H]3[C@@H]4CC=C5C[C@@H](N(C)C)CC[C@]5(C)[C@H]4CC[C@]23CN1C	none (no result: HP1b chromo inh, PLK1 PBD block, BAZ2B inh, JMJD2A Tudor, G9a block)
COc1cccc(C(=O)/C=C2\NCCc3cc(OC)c(OC)cc32)c1	BAZ2B inh inconclusive, JMJD2A Tudor inconclusive, G9a block 50µM
Cc1cc(Cn2ccnc2)c(C)c([N+](=O)[O-])c1Cn1ccnc1	BAZ2B inh 79.4µM
O=C(CSc1ncccn1)N1CCCc2ccccc21	none
COc1ccc(-n2c(CN3CCN(c4ccccn4)CC3)nc3ccc([N+](=O)[O-])cc3c2=O)c(OC)c1	BAZ2B inh inconclusive, JMJD2A Tudor inconclusive, G9a block 32µM
CCOC(=O)C1=C(C)N=c2s/c(=C/c3cccc(OCC(=O)O)c3)c(=O)n2C1c1ccc(F)cc1 (stereo not given)	BAZ2B inh inconclusive, G9a block inconclusive (no result: HP1b chromo inh, PLK1 PBD block, JMJD2A Tudor)
COc1ccccc1-c1cn(-c2ccccc2)c(=S)[nH]1	Sfp inh inconclusive
Cc1nnc(SCC(=O)Nc2ccc3[nH]c(=O)[nH]c3c2)s1	G9a block inconclusive (no result: Sfp inh)
COc1ccc(S(=O)(=O)Nc2ccc(-n3cccc3)cc2)cc1	HP1b chromo inh 44.7µM, PLK1 PBD block inconclusive, BAZ2B inh 70.8µM, JMJD2A Tudor 56.2µM, G9a block 50.1µM
O=C(COc1ccccc1)NCC(c1ccco1)N1CCN(c2ccccc2)CC1 (stereo not given)	JMJD2A Tudor inconclusive, G9a block 45µM (no result: Sfp inh)
O=C(Cn1c(SCCOc2ccccc2Cl)nc2ccccc21)N1CCOCC1	none (no result: PLK1 PBD block, Sfp inh)
CC[C@@H]1OC(=O)[C@H](C)[C@H](O[C@@H]2C[C@](C)(OC)[C@H](O)[C@H](C)O2)[C@H](C)[C@H](O[C@@H]2O[C@@H](C)C[C@@H](N(C)C)[C@@H]2O)[C@](C)(O)C[C@H](C)C(=NOCOCCOC)[C@H](C)[C@H](O)[C@]1(C)O	none (no result: HP1b chromo inh, PLK1 PBD block, BAZ2B inh, JMJD2A Tudor)
CCC(=O)O[C@H]1C(O[C@@H]2C(C)[C@H](O[C@H]3C[C@@](C)(OC)C(O)C(C)O3)C(C)C(=O)OC(CC)[C@@](C)(O)C(O)[C@H](C)C(=O)C(C)C[C@]2(C)O)OC(C)CC1N(C)C (stereo not given in full)	none (no result: HP1b chromo inh, PLK1 PBD block, BAZ2B inh, JMJD2A Tudor)
CC(C)COC(=O)N1CCCCC1c1cc(C(=O)N2CCOCC2)no1 (stereo not given)	none (no result: HP1b chromo inh, BAZ2B inh, JMJD2A Tudor, Sfp inh, G9a block)
